Measurements published in PubChem BioAssay (NCATS).
Active and inactive are the calls of the source. Calls come from the whole dose curve; as a rule, active = well fitted curve in the direction sought with a large enough effect; inconclusive = small, poorly fitted or top-dose-only effect, or another doubt; inactive = no such curve, though single readings can be large or run the other way.

molecular target: Alpha-galactosidase (Coffea arabica) (UniProt Q42656); assay: Counterscreen for Glucocerebrosidase Inhibitors: qHTS Assay for Coffee Bean alpha-Galactosidase at pH 4.5 (AID 957); conditions: purified coffee bean alpha-galactosidase, fluorogenic substrate; series mostly up to 76.9 µM; activity change, negative = inhibition: at the top concentration;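 note: plate controls were enzyme alone for no effect and no enzyme for full effect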
Sequence (Q42656 whole entry, looked up): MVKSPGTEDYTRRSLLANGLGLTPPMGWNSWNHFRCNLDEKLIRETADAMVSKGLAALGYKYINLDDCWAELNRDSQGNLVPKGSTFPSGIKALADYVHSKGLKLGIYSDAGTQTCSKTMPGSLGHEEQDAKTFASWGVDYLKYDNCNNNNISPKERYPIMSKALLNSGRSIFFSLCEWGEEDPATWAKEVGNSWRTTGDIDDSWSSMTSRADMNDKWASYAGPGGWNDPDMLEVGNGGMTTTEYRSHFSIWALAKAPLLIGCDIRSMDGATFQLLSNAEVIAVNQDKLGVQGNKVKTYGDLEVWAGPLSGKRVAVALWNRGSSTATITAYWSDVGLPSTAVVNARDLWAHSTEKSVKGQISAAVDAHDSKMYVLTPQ
Procedure, shortened: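 Fluorogenic qHTS at pH 4.5 (citrate buffer with Tween-20): 2 nM enzyme, 80 uM 4-MU-alpha-galactoside substrate, compound titrated 0.7 nM to 77 uM, 20 min room temperature. Glycine/NaOH stop; 4-MU read Ex 365/Em 440; Hill-equation AC50 against no-enzyme and enzyme controls.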

| SMILES | activity change, negative = inhibition | outcome |
| --- | --- | --- |
| CN(C)CCN(Cc1cccs1)c1ccccn1 | -3.7% (inactive) |  |
| CC1=C(CC(=O)O)c2cc(F)ccc2/C1=C\c1ccc(S(C)(=O)=O)cc1 | -4.62% (inactive) |  |
| CN1[C@@H]2CC[C@H]1CC(OC(=O)c1c[nH]c3ccccc13)C2 (stereo not given in full) | -1.23% (inactive) |  |
| CNC[C@H](O)c1ccc(O)c(O)c1 |  | inactive |
| CCCn1cnc2c1c(=O)n(CCCCC(C)=O)c(=O)n2C | -0.651% (inactive) |  |
| CCOC(=O)C(C)(C)Oc1ccc(Cl)cc1 | 0.246% (inactive) |  |
| Cc1[nH]c(=O)c(C#N)cc1-c1ccc2nccn2c1 | -0.24% (inactive) |  |
| c1cc(CN2CCCCC2)cc(OCCCNc2nc3ccccc3s2)c1 | -10.8% (inactive) |  |
| C[C@]12CCC(=O)C=C1CC[C@@H]1[C@@H]2CC[C@@]2(C)[C@H]1CC[C@]2(O)C(=O)CO | -2.75% (inactive) |  |
| COCC(=O)O[C@]1(CCN(C)CCCc2nc3ccccc3[nH]2)CCc2cc(F)ccc2[C@@H]1C(C)C | -8.46% (inactive) |  |
| CCOC(=O)Nc1ccc(NCc2ccc(F)cc2)nc1N | 1.35% (inactive) |  |
| O=C(O)CN(CCOCCOCCN(CC(=O)O)CC(=O)O)CC(=O)O | 1.22% (inactive) |  |
| Brc1c(NC2=NCCN2)ccc2nccnc12 | 1.12% (inactive) |  |
| O=C(O)CP(=O)(O)O | -2.8% (inactive) |  |
| C[C@]12CCC(=O)C=C1CC[C@@H]1[C@@H]2C(=O)C[C@@]2(C)[C@H]1CC[C@]2(O)C(=O)CO | 0.672% (inactive) |  |
| OCc1cc(C(O)CNCCCCCCOCCCCc2ccccc2)ccc1O (stereo not given) | 0.935% (inactive) |  |
| Cn1cnc2c1c(=O)[nH]c(=O)n2C | -0.161% (inactive) |  |
| Nc1c2c(nc3ccccc13)CCCC2 | 3.54% (inactive) |  |
| CC1=C(C)C(=O)C(CCCCC#CCCCC#CCO)=C(C)C1=O | 0.864% (inactive) |  |
| NS(=O)(=O)c1cc2c(cc1Cl)NCNS2(=O)=O | -3.42% (inactive) |  |
